Experimental data published in PubChem BioAssay (EPA / NIEHS).
Some compounds were tested as several samples or in several runs, with calls that do not always agree. Calls of active or inactive are those of the source. Rule for the calls: active = hit-call score of the fitted dose curve at least 0.9, where 1 is the maximum; inactive = score below 0.9.

Assay: CCTE_Harrill_HTTr_Apoptosis_MCF7: CCTE's 6-hour Apoptosis Assessment for the High-Throughput Transcriptomics (HTTr) Platform, in MCF-7 cells cultured in DMEM + 10% fetal bovine serum, Harrill Lab (AID 2284011)
Text: This is a cell-based assay that evaluates apoptosis using high content imaging to evaluate activation of caspase-3/7 using the CellEvent Caspase 3/7 Green detection reagent in 384-well format.One of seven assay components measured from the CCTE_Harrill_HTTr_Apoptosis assay. This was part of a full screening experiment. This is a cell-based assay that evaluates apoptosis in MCF-7 cells cultured in DMEM + 10% fetal bovine serum. High content imaging is used to evaluate activation of caspase-3/7 using the CellEvent Caspase 3/7 Green detection reagent. Measurements are taken at 6 hours after chemical dosing in 384-well format.The assay component endpoint CCTE_Harrill_HTTr_Apoptosis_MCF7 was analyzed with bidirectional fitting relation to DMSO as the negative control and baseline of activity. Using a type of viability reporter, gain-of-signal activity can be used to evaluate activation of caspase-3/7 using the CellEvent Caspase 3/7 Green detection reagent to understand changes in apoptosis. To generalize the intended target to other relatable targets, this assay endpoint is annotated to cell cycle, where the subfamily is apoptosis.
Chemicals were tested in MCF7 cells in an eight point dilution series with a six hour exposure duration.

Which outcome does the source give for CCCc1c(OCCCOc2ccc(OCC(=O)O)cc2)ccc(C(C)=O)c1O here?
Its outcome is “inactive”.

Which results are given for c1ccc2[nH]ccc2c1?
outcome: inactive; AC50: 55.3 µM (active)

For S=C(S)NCCNC(=S)S, which outcome is on record?
The outcome was “inactive”.

Which outcome does the source give for CCC(=O)OCc1ccccc1 here?
The outcome was “inactive”.

Which outcome does the source give for O=C[C@H](O)[C@H](O)[C@H](O)CO here?
Its outcome is “inactive”.

With c1ccc2sc(SN(C3CCCCC3)C3CCCCC3)nc2c1 as the compound, how does the outcome read?
The outcome was “inactive”.

Which outcome does the source give for NC(N)=NC(=O)c1nc(Cl)c(N)nc1N here?
Its outcome is “inactive”.

For CC1(C)[C@@H]2CC[C@@]1(C)[C@H](O)C2, which outcome is on record?
The outcome was “inactive”.

For Cc1cccc(C)c1C, which outcome is on record?
Its outcome is “inactive”.

With O=C(O)CCCCCCCC(=O)O as the compound, how does the outcome read?
The outcome was “inactive”.

Which outcome does the source give for CC(c1cc2ccccc2s1)N(O)C(N)=O (stereo not given) here?
The outcome was “inactive”.

For Cc1c(Cl)c(=O)oc2cc(O)ccc12, which outcome is on record?
Its outcome is “inactive”.

Which outcome does the source give for CN1Cc2c(N)cccc2C(c2ccccc2)C1 (stereo not given) here?
The outcome was “inactive”.

Which outcome does the source give for O=C(Nc1ccccc1)c1cc([N+](=O)[O-])ccc1Cl here?
Its outcome is “inactive”.

Which outcome does the source give for O=C(O)COCCN1CCN(C(c2ccccc2)c2ccc(Cl)cc2)CC1 (stereo not given) here?
The outcome was “inactive”.

With NCCCCCCN as the compound, how does the outcome read?
The outcome was “inactive”.

For CCCCCC(CO)CCC (stereo not given), which outcome is on record?
Its outcome is “inactive”.

Which outcome does the source give for C=O here?
The outcome was “inactive”.

Which outcome does the source give for Cc1ccc(C=O)s1 here?
The outcome was “inactive”.

With CCCCO as the compound, how does the outcome read?
Its outcome is “inactive”.

Which outcome does the source give for C=C(C)[C@@H]1CC[C@@H](C)C[C@@H]1O here?
Its outcome is “inactive”.

For CC(C)C[C@H]1C(=O)N2CCC[C@H]2[C@]2(O)O[C@](NC(=O)[C@@H]3C=C4c5cccc6[nH]c(Br)c(c56)C[C@H]4N(C)C3)(C(C)C)C(=O)N12, which outcome is on record?
Its outcome is “inactive”.

With CCCCNC(=O)NS(=O)(=O)c1ccc(C)cc1 as the compound, how does the outcome read?
Its outcome is “inactive”.

Which outcome does the source give for CCN(CC)c1ccc2c(-c3ccccc3C(=O)O)c3ccc(=[N+](CC)CC)cc-3oc2c1 here?
Its outcome is “inactive”.

Which outcome does the source give for CC(=O)O[C@]1(C(C)=O)CC[C@H]2[C@@H]3C[C@H](C)C4=CC(=O)CC[C@]4(C)[C@H]3CC[C@@]21C here?
The outcome was “inactive”.

With O=C(O)c1cn(C2CC2)c2cc(N3CCNCC3)c(F)cc2c1=O as the compound, how does the outcome read?
Its outcome is “inactive”.

For CCCCCCCCCCCCCCCC(=O)O, which outcome is on record?
Its outcome is “inactive”.

Which outcome does the source give for CCC(C)CCCC(C)(C)O (stereo not given) here?
Its outcome is “inactive”.

For CN(C)CCOCCN(C)C, which outcome is on record?
The outcome was “inactive”.

Which outcome does the source give for C#C[C@]1(O)CC[C@H]2[C@@H]3CCC4=Cc5oncc5C[C@]4(C)[C@H]3CC[C@@]21C here?
The outcome was “inactive”.

Which outcome does the source give for Cc1ccc(C=O)cc1 here?
Its outcome is “inactive”.

With CC(=O)[C@H]1CC[C@H]2[C@@H]3CC=C4C[C@@H](O)CC[C@]4(C)[C@H]3CC[C@]12C as the compound, how does the outcome read?
Its outcome is “inactive”.

With CC1(C)CCC(C)(C)c2cc(C(=O)Nc3ccc(C(=O)O)cc3)ccc21 as the compound, how does the outcome read?
Its outcome is “inactive”.

For N#Cc1ccc(CC(=NNC(=O)Nc2ccc(OC(F)(F)F)cc2)c2cccc(C(F)(F)F)c2)cc1, which outcome is on record?
Its outcome is “inactive”.

For CN(C)C(=N)N=C(N)N, which outcome is on record?
The outcome was “inactive”.

With O=C(O)c1ccc(C(=O)O)cc1 as the compound, how does the outcome read?
The outcome was “inactive”.

With O=[N+]([O-])c1cc(C(F)(F)F)ccc1Cl as the compound, how does the outcome read?
The outcome was “inactive”.

For CC1=CCC(O)(C(C)C)CC1 (stereo not given), which outcome is on record?
Its outcome is “inactive”.

For CC(CCO)CCc1ccccc1 (stereo not given), which outcome is on record?
Its outcome is “inactive”.
